Screening data from PubChem.
SIRT5 inh = inhibitors of human sirtuin-5 desuccinylase | Purified SirT5, succinyl-peptide AMC, trypsin-coupled fluorescence | inhibition, % at 15 µM | hit rate 1.1% among 330,000 | AID 652115; in the data active = inhibition above about 15%
dFosB activator = activators of mouse delta FosB homodimer; purified delta FosB, TAMRA-CDK5 oligo fluorescence polarization; percent of positive-control signal above neutral wells; activation, % at 25 µM; hit rate 0.99% among 340,000; AID 493131;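 active = mean activation above about 17%, with every replicate also reaching it, limit read from the data, passing the limit was not always enough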
Target sequence (P13346 whole entry, looked up): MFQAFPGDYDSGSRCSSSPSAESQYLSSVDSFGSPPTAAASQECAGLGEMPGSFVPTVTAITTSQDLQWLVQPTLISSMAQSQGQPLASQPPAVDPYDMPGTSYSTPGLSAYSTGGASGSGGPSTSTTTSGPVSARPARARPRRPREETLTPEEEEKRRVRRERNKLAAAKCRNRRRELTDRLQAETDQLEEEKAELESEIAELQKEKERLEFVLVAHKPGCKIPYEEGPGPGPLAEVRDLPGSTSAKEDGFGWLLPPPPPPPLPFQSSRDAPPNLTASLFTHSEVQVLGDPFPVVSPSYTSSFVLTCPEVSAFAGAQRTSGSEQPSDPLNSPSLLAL
PvdQ acylase = P. aeruginosa PvdQ acylase inhibition. purified PvdQ acylase, fluorescence plate reader. inhibition, % at 10 µM. hit rate 0.063% among 340,000. AID 488965; in the data active = inhibition above about 30%, passing the limit was not always enough;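 also: 0% = vehicle neutral wells and 100% = reference inhibitor wells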
FGF22 binding = binders of recombinant human FGF22 by thermal shift; Q9HCT0; SYPRO orange fluorescence; percent of sucrose octasulfate shift, DMSO zero; activity (Tm shift, normalised), % at 9.99 µM; hit rate 1.5% among 340,000; AID 651658;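 active = mean Tm shift, scaled 0 neutral to 100 positive control, at about 1.3% or above, every replicate too, limit read from the data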
Target sequence (Q9HCT0 whole entry, looked up): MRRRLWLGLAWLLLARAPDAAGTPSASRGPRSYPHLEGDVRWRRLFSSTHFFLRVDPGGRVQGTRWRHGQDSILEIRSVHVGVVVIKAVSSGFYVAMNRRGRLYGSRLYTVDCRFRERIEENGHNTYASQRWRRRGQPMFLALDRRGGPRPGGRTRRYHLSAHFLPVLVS
PglD inh = PglD (C. jejuni) enzyme inhibition; purified PglD enzyme, DTNB colorimetric CoA detection; inhibition, % at 12.5 µM; hit rate 0.098% among 360,000; AID 602405; in the data active = inhibition above about 16%, passing the limit was not always enough
CDK5 inh = inhibitors of human CDK5/p35 kinase | inhibition, % at 10 µM | hit rate 0.01% among 330,000 | Recombinant CDK5/p35, ADP-Glo luminescence, 60 min | Q00535+Q15078;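 active = highest replicate inhibition of at least 50% and at least 75% of replicates reaching 50%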;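 also: plate controls were DMSO neutral control for no effect and GW8510 at 10 µM for full effect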
PglD confirm = confirmation of Campylobacter jejuni PglD acetyltransferase inhibitors; inhibition, % at 20 µM; 320 tested, under 10 active; shares compounds with PglD inh; Purified C. jejuni PglD, DTNB absorbance 412 nm;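 active = mean inhibition across replicates of at least 20% with every single replicate also at 20% or more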;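 also: initial rate of CoA release by acetyl transfer from AcCoA to the UDP-4-amino sugar; 0% = median of neutral control wells and 100% = median of positive control wells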
* hit, by the source's call. Shown are actives, neighbours in structure and some others; about 2.8% of the full set was active somewhere.

`Cc1nc2nc(-c3ccc(F)cc3)cn2nc1C` gave SIRT5 inh 6, dFosB activator -12, PvdQ acylase -13, FGF22 binding 0 and CDK5 inh 6.
CCCCc1ccc(S(=O)(=O)NC(=O)C2(C)CCN2C(=O)CCc2cccs2)cc1 (configuration not stated) was read as SIRT5 inh -3, FGF22 binding 0, PglD inh 69* and PglD confirm 3.
FC(F)(F)c1ccncc1-c1nnc(C2CCCCC2)o1 was read as SIRT5 inh -5, dFosB activator 5, PvdQ acylase -4, FGF22 binding 0, PglD inh 22*, CDK5 inh 0 and PglD confirm 0.
`Cc1ccc2nc(/C(C#N)=N/O)[nH]c2c1` gave dFosB activator 6, PvdQ acylase -8, PglD inh 38*, CDK5 inh 0 and PglD confirm -12.
For Cc1ccc([N+](=O)[O-])c(C(=O)Nc2cccnc2Cl)c1 the results were SIRT5 inh 0, dFosB activator -11, PvdQ acylase 9, FGF22 binding 0, PglD inh 21*, CDK5 inh -1 and PglD confirm -4.
`CCCOc1ccc(S(=O)(=O)NCCN2CCOCC2)c2ccccc12` gave dFosB activator -6, PvdQ acylase 7, PglD inh 23*, CDK5 inh 0 and PglD confirm 1.
Screening Cc1noc(C)c1NC(=O)N(C)C[C@H]1Oc2c(NC(=O)c3cnccn3)cccc2C(=O)N([C@H](C)CO)C[C@@H]1C returned SIRT5 inh 8, FGF22 binding 0 and PglD inh 0.
CCCNC(=O)C[C@@H]1CC[C@H]2[C@H](COc3ccc(NC(=O)c4cccs4)cc3C(=O)N2C)O1 was read as SIRT5 inh -6, FGF22 binding 0 and PglD inh 4.
Screening CC1CN2C(c3ccc([N+](=O)[O-])cc3)=CSC2=N1 (configuration not stated) returned SIRT5 inh -2, dFosB activator 1, PvdQ acylase -17, FGF22 binding 0, PglD inh 75*, CDK5 inh -2 and PglD confirm 2.
O=C(COc1ccc(S(=O)(=O)N2CCCCC2)cc1)N1CCCCCC1 was read as dFosB activator -7, PvdQ acylase 10, PglD inh 21*, CDK5 inh 0 and PglD confirm -5.
`O=C(Nc1ccccc1C(=O)N1CCOCC1)C1CC(=O)N(C2CCCC2)C1` (configuration not stated) gave dFosB activator -4, PvdQ acylase -1, PglD inh 33*, CDK5 inh 2 and PglD confirm -5.
For CCOC(=O)C1=C(C)N(c2ccccc2)C(=O)NC1c1cccc([N+](=O)[O-])c1 (configuration not stated) the results were dFosB activator -7, PvdQ acylase -5, PglD inh 21*, CDK5 inh 0 and PglD confirm -4.
For C[C@@H]1CN([C@H](C)CO)S(=O)(=O)c2ccc(/C=C/c3ccccc3)cc2O[C@@H]1CN(C)C(=O)NC1CCCCC1 the results were SIRT5 inh -10, FGF22 binding 0 and PglD inh 0.
`COc1ccc([Si](C)(C)[C@@H]2[C@@H](CCO)O[C@]3(C(=O)N(Cc4ccc(NC(=O)[C@H](C)O)cc4)c4ccccc43)[C@H]2C)cc1` gave SIRT5 inh 3, FGF22 binding 0 and PglD inh 5.
Screening CC1CCN(C(=O)COc2ccc(S(=O)(=O)N3CCCC3)cc2)CC1 returned SIRT5 inh -1, dFosB activator -12, PvdQ acylase -12, FGF22 binding 0, PglD inh 1 and CDK5 inh 1.
`COc1ccc(-c2cc(-c3ccc(OC)cc3)[nH]n2)cc1` gave dFosB activator -4, PvdQ acylase 1, PglD inh 32*, CDK5 inh 0 and PglD confirm -4.
Screening C[C@H](CO)N1C[C@H](C)[C@@H](CN(C)Cc2ccc(Cl)c(Cl)c2)OCc2ccccc2-c2ccccc2C1=O returned SIRT5 inh 12 and FGF22 binding -1.
CCOc1ccc(Br)cc1S(=O)(=O)NCc1ccc(S(N)(=O)=O)cc1 was read as SIRT5 inh -2, dFosB activator -5, PvdQ acylase -7, FGF22 binding 0, PglD inh 2 and CDK5 inh 0.
`CCC(=O)N1CCC2(CC1)CN(S(C)(=O)=O)[C@@H](CO)c1[nH]c3cc(OC)ccc3c12` gave FGF22 binding 0.
C#CC1CCCCC1NC(=O)Nc1cnccc1C(F)(F)F (configuration not stated) was read as SIRT5 inh 1, dFosB activator 5, PvdQ acylase -11, FGF22 binding 0, PglD inh 20*, CDK5 inh -1 and PglD confirm -2.
Screening COC(=O)C1SCC2C(=O)N(Cc3ccc(F)cc3)CC(=O)N21 (configuration not stated) returned SIRT5 inh -1, dFosB activator -6, PvdQ acylase -19, FGF22 binding 0, PglD inh 26*, CDK5 inh 2 and PglD confirm 5.
For CCCCNC(=S)NNc1c(Cl)cc(Cl)cc1Cl the results were SIRT5 inh 0, dFosB activator 1, PvdQ acylase -15, FGF22 binding 42, PglD inh 23*, CDK5 inh 0 and PglD confirm 10.
For O=C(CC1CC1)N1CC2(C1)[C@H](c1ccccc1)[C@@H](CO)N2Cc1cccc(F)c1 the results were SIRT5 inh 0 and FGF22 binding 0.
`CCCCNC(=O)Nc1nnc(-c2ccccc2)o1` gave dFosB activator -3, PvdQ acylase -8, PglD inh 39*, CDK5 inh 0 and PglD confirm 2.
CCC(=O)N1CC2(CCN(S(C)(=O)=O)CC2)c2c(n(C)c3cc(OC)ccc23)[C@@H]1CO was read as FGF22 binding 0.
Screening O=C(NNC1=Nc2ccccc2SC1)c1ccc(F)cc1 returned SIRT5 inh -2, dFosB activator -9, PvdQ acylase -10, FGF22 binding 0 and CDK5 inh 1.
For Nc1n[nH]c(-c2ccccc2)c1-c1ccccc1 the results were SIRT5 inh -1, dFosB activator -5, PvdQ acylase -6, FGF22 binding 0, PglD inh 33*, CDK5 inh 0 and PglD confirm -3.
For Cc1cc(N2CCOCC2)nc2ccc(NC(=O)CCC(=O)N3CCCCC3)cc12 the results were dFosB activator -11, PvdQ acylase -5, PglD inh 24*, CDK5 inh 1 and PglD confirm -1.
Screening CCC(=O)Nc1ccc(C(=O)NNC(=O)COc2cc(C)ccc2C)cc1 returned dFosB activator -4, PvdQ acylase -9 and CDK5 inh 0.
